These results are taken from PubChem BioAssay.

The test system of assay [1] is Human papillomavirus type 1a protein E7 (residues 44-93). The assay can be described thus: HPV1a E7 fragment binders on microarrays, primary screen, biochemical, small-molecule microarray, residues 44-93, 635 nm fluorescence (AID 1108).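 Note: E7 fragment applied at 1 µg/mL in TBST for 1 h at 4 C; score combines spot fluorescence with its signal to noise ratio.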 As to conditions: small-molecule microarray binding, fluorescence 635 nm; higher = more signal.
A short description of assay [2]: modulators of HCV replicon luciferase signal, primary screen, HCV replication inhibitor project, Huh7 cells, luciferase reporter (AID 1109).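 Note: huh7 hepatoma cells harbouring a luciferase neomycin HCV replicon reporter; luciferase luminescence as measure of HCV replicon replication; test concentration not given here.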 To be noted: 48 h, higher = more signal. In general terms: A replicon is a self-replicating genome or part of one, used to study replication in cells.
Assay [3] deals with Left-right determination factor 2 (Homo sapiens) (UniProt O00292). Briefly: LEFTY2 binders on small-molecule microarrays, primary screen, biochemical, small-molecule microarray, 635 nm fluorescence scan (AID 1110). As to conditions: LEFTY2 binding, higher = more signal.
Chain of Left-right determination factor 2 (Homo sapiens) (O00292 whole entry, looked up): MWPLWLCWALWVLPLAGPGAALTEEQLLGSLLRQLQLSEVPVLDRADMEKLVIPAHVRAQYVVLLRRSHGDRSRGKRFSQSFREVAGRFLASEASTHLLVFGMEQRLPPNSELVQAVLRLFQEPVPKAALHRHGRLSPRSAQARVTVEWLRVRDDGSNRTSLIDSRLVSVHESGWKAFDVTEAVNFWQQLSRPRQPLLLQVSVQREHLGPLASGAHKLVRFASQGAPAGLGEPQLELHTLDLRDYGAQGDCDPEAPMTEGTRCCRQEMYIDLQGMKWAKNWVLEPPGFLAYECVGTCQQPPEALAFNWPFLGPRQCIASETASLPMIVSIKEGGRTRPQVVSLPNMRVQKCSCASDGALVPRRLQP
Assay [4] addresses Calmodulin-1 (Homo sapiens) (UniProt P0DP23). Briefly: CALM1 binders on microarrays, EGTA buffer, profiling panel, biochemical, small-molecule microarray, Cy5-labelled CALM1 (AID 1111).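 Note: labelled calmodulin applied in Tris saline Tween buffer holding calcium plus EGTA and DTT.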 To be noted: Cy5-CALM1 binding fluorescence, higher = more signal.
The target is the same in assay [5]. Briefly: calcium-bound CALM1 binders on microarrays, profiling panel, artefact control for SMM control-protein annotation, biochemical, small-molecule microarray, Cy5-labelled CALM1, plus calcium (AID 1112).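 Note: score merges spot fluorescence with signal to noise from triplicate slides.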 As to conditions: Cy5-CALM1 binding fluorescence, higher = more signal.
A short description of assay [6]: small-molecule microarray binders of probe aWnt5a, primary screen, biochemical, biotinylated probe, 635/667 nm fluorescence (AID 1113).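 Note: score merges 667 nm fluorescence intensity with signal-to-noise per printed feature.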 To be noted: higher = more signal.
Assay [7] can be described thus: small-molecule microarray binders of probe aShh, primary screen, biochemical, biotinylated probe, 635/667 nm fluorescence (AID 1114).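 Note: probe is biotin-labelled aShh protein from a stem cell growth factor screen; measures binding of labelled protein to compounds printed on the slide; score merges feature fluorescence at 667 nm with signal-to-noise.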 As to conditions: higher = more signal.
Assay [8] can be described thus: small-molecule microarray binders of probe aNog, primary screen, biochemical, biotinylated probe, 635/667 nm fluorescence (AID 1115).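 Note: probe is biotinylated aNog protein used at 0.15 µg/mL for 1 h at 4 C; z-score combines 667 nm fluorescence of each spot with its signal to noise.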 As to conditions: higher = more signal.
The target of assay [9] is Torsin-1A-interacting protein 1 (Homo sapiens) (UniProt Q5JTV8). Briefly: LAP1 binders from COS7 cell lysate, primary screen, small-molecule microarray, 635/667 nm fluorescence (AID 1116). To be noted: COS7-hLAP1 lysate binding, 635 nm fluorescence, higher = more signal.
Chain of Torsin-1A-interacting protein 1 (Homo sapiens) (Q5JTV8 whole entry, looked up): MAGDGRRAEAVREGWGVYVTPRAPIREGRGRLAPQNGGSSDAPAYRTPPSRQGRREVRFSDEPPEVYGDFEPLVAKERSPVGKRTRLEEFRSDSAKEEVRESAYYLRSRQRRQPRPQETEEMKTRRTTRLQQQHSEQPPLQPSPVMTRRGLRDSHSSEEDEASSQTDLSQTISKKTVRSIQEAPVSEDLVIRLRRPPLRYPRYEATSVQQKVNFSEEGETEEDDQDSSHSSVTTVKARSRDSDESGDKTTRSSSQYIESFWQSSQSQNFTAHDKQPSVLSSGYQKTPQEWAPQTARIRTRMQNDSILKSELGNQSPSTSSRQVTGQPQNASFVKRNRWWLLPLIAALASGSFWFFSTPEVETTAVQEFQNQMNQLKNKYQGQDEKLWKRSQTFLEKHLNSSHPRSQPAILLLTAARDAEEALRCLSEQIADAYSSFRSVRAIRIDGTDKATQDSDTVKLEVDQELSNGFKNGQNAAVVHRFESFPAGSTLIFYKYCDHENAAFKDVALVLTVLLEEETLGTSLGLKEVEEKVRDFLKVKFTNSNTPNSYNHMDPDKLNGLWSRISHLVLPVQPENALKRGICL
Assay [10] has as its target Alpha-bungarotoxin (Bungarus multicinctus) (UniProt P60615). The assay can be described thus: alpha-bungarotoxin binders on microarray, profiling panel, artefact control for SMM control protein annotation, biochemical, small-molecule microarray, Alexa647 label, 635/667 nm fluorescence (AID 1117). As to conditions: alpha-BTX-A647 binding fluorescence, higher = more signal.

Chain of Alpha-bungarotoxin (Bungarus multicinctus) (P60615 whole entry, looked up): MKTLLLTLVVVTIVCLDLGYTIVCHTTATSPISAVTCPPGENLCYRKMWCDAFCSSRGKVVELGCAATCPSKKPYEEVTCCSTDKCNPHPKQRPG

On to `Cc1ccc(S[C@]2(C(=O)NCCN3CCOCC3)CC(=O)N(C3CCCCC3)[C@@H]2c2ccc(CO)cc2I)cc1`, for which the composite z-score in assay [1] was 1.46; in [3] it was 0.134; in assay [4], 0.562; in [5] it was 0.326; in assay [6], 0.0214; in assay [7] it was 0.23. For the same compound, the results for the composite z-score in [8], in assay [9] and in assay [10] were -0.0098, 1.37 and 1.23, respectively. In assay [2], this compound yielded a z-score of -3.05.

Consider `O=C1OCCC=C[C@H]2OC34C=CCN(CCN5CCOCC5)C(=O)[C@H]3N(CCCO)C(=O)[C@@H]4C12` (stereo not given in full), for which the composite z-score in assay [1] is -0.211; in assay [3], -0.861; in assay [4], -0.572; in assay [5], -1.17; in assay [6], -0.228; in assay [7] it was -0.144. Further, the composite z-score in [8] is -0.318; in assay [9], -0.79; in assay [10], -0.386. The z-score in assay [2] is -1.03.

As to `CCCCN1CC=CC23O[C@@H]4C=CCOC(=O)[C@@H]4[C@H]2C(=O)N(C(CO)C(C)C)[C@@H]3C1=O` (stereo not given in full), the composite z-score was -0.321 in assay [1]; -0.383 in assay [3]; -0.782 in [4]; -0.828 in assay [5]; -0.173 in assay [6]; -0.138 in assay [7]. The composite z-score in assay [8] was -0.381; in [9] it was -0.457; in assay [10] it was -0.843. In addition, in assay [2], the z-score is -1.23.

With `CCOC(=O)C1=CCC(c2cc3ccccc3[nH]2)N(S(=O)(=O)c2ccccc2[N+](=O)[O-])C1` (stereo not given), the composite z-score was 0.833 in [1]; -0.335 in [3]; -0.115 in assay [4]; -0.472 in [5]; 0.0839 in assay [6]; 0.0121 in assay [7]. The values for the composite z-score in assay [8], in [9] and in [10] were -0.142, 0.161 and 1.97, respectively. Further, the z-score in [2] was -1.86.

As to `CCC[C@@H]1[C@@H](Sc2ccccc2)[C@@H](C(=O)O)[C@H](c2ccc(C)cc2)N1S(=O)(=O)c1ccc(C)cc1`, the composite z-score in assay [1] was 1.47; in assay [3], 0.241; in [4], 1.87; in assay [5], 0.859; in [6], 0.108; in assay [7], -0.0866. Moreover, the results for the composite z-score in assay [8], in assay [9] and in assay [10] were -0.0987, 0.425 and 1.41, respectively. For the same compound, in [2], the z-score is -1.57.

For `C=CCC(OC(C)=O)[C@@H]1[C@@H](N(Cc2cccc3ccccc23)C(=O)c2ccc(C)cc2)c2cc(OCCCO)ccc2N1C(=O)c1ccc2ccccc2n1` (stereo not given in full), the composite z-score in [1] is -0.139; in assay [3] it was -0.0457; in [4], -0.388; in assay [5] it was -0.195; in assay [6], -0.147; in assay [7] it was -0.341. The composite z-score in assay [8] was -0.555; in [9], 0.482; in [10], 1.46. Besides, the z-score in assay [2] was -0.614.

On to `CCOC(=O)C1=C(C(=O)OCC)N(S(=O)(=O)CC[Si](C)(C)C)[C@H](c2ccccc2)CC1`, for which the composite z-score was 1.3 in assay [1]; -0.171 in assay [3]; 0.435 in assay [4]; 0.161 in assay [5]; 0.0307 in assay [6]; -0.164 in assay [7]. Besides, the composite z-score in assay [8] was 0.118; in assay [9], 0.356; in [10], 1.23. In [2], this compound showed a z-score of -2.8.

For `COCCOC(=O)N1C(=O)[C@@]2(c3cc(C#CC4(O)CCCCCC4)ccc31)[C@H](c1ccc(OCCO)cc1)N1[C@H](c3ccccc3)[C@H](c3ccccc3)OC(=O)[C@H]1[C@@H]2C(=O)N1CCCCCCC1`, the composite z-score in assay [1] came to 1.41; in [3] it was 0.725; in [4] it was 2.18; in [5], 1.45; in [6], 0.716; in assay [7], 1.01. Further, the composite z-score in assay [8] came to 2.62; in assay [9], 2.51; in assay [10], 1.89. In addition, in [2], the z-score was -1.94.

On to `NC(=O)[C@@]1(CCS(=O)(=O)c2ccccc2)COC(c2ccc(OCCCO)cc2)=N1`, for which the composite z-score in assay [1] is -0.244; in [3] it was -0.323; in [4], 1.12; in [5], 0.549; in assay [6], -0.0495; in assay [7], 0.138. Further, the composite z-score was -0.359 in [8], 0.512 in assay [9] and 0.768 in assay [10]. For the same compound, the z-score in assay [2] is -0.806.

For `CCCC[C@@H](O)C1=C(COC)Cn2c(=O)n(-c3ccccc3)c(=O)n2[C@H]1CO`, the composite z-score in assay [1] is -0.877; in assay [3] it was -0.1; in assay [4], -0.97; in [5] it was -0.694; in assay [6] it was -0.172; in assay [7], -0.2. In addition, the composite z-score in assay [8] was 0.474; in [9], 0.0334; in assay [10] it was -0.115. Besides, the z-score in assay [2] stood at 1.36.

`CCCCC(O)C1C=CC2C(=O)NC(=O)C2N1Nc1ccc(Cl)cc1Cl` (stereo not given): the composite z-score in assay [1] was 0.694; in [3] it was -1.11; in assay [4], 0.436; in [5], 0.476; in [6], 0.0915; in assay [7], 0.0483. Besides, the results for the composite z-score in [8], in assay [9] and in assay [10] were 1.31, -0.0411 and 1.1, respectively. Moreover, the z-score in assay [2] was -1.12.

As for `C#CCN=C(N)N`, the composite z-score was 0.69 in [1]; 1.11 in assay [3]; -0.617 in assay [4]; -0.736 in [5]; -0.131 in assay [6]; -0.0813 in assay [7]. Besides, the results for the composite z-score in assay [8], in [9] and in assay [10] were -0.226, 0.622 and 0.0757, respectively. In addition, in [2], the z-score was -0.613.

Regarding `C=C(COC)/C(=C/C[C@@H](OC(C)=O)c1ccccc1OCCO)c1cc(C(=O)OC)ccc1OC`, the composite z-score is 1.3 in assay [1]; -0.145 in assay [3]; -0.249 in [4]; -0.808 in assay [5]; -0.1 in assay [6]; 0.0469 in [7]. Besides, the values for the composite z-score in [8], in [9] and in assay [10] were 0.0502, 1.46 and 0.324, respectively. Further, in assay [2], the z-score is -2.3.

On to `[N-]=[N+]=NCc1ccccc1C[C@]1(C(=O)N2CCOCC2)N=C(c2ccc(OCCCO)cc2)O[C@H]1c1ccccc1CN=[N+]=[N-]`, for which the composite z-score in assay [1] was 0.344; in assay [3], -0.0716; in assay [4] it was 2.49; in assay [5] it was 1.28; in [6], 0.653; in assay [7], 0.564. In addition, the composite z-score in assay [8] worked out at 0.967; in assay [9], 2.79; in assay [10], 2.74. This compound yielded a z-score in [2] of -2.48.

With `COCCCNC(=O)[C@@]1(Sc2ccc(C)cc2)CC(=O)N(C2CCCCC2)[C@@H]1c1ccc(CO)cc1I`, the composite z-score was 1.01 in assay [1]; 0.816 in [3]; 0.99 in assay [4]; 0.565 in assay [5]; -0.0853 in assay [6]; -0.0362 in assay [7]. Besides, the values for the composite z-score in assay [8], in [9] and in assay [10] were -0.631, 1.34 and 1.99, respectively. The compound further displayed a z-score in assay [2] of -2.63.

As for `COC(=O)Cn1c(C(=O)N(C)C)cc2c1C[C@H]1CN(C(=O)c3ccccc3)[C@@](Cc3ccc(OC)cc3)(C(=O)OC)[C@@H]21`, the composite z-score in assay [1] is 1.3; in assay [3], -0.212; in assay [4], 0.966; in assay [5], -0.39; in assay [6], 0.409; in assay [7], 0.297. The composite z-score in assay [8] came to 2.26; in assay [9], 1.8; in assay [10], 0.299. The compound also displayed a z-score in assay [2] of -1.69.

In the case of `COCCOC(=O)N1C(=O)[C@@]2(c3cc(C#Cc4ccc(OC)cc4)ccc31)[C@H](C(=O)Nc1nc3ccccc3s1)[C@H]1C(=O)O[C@H](c3ccccc3)[C@H](c3ccccc3)N1[C@@H]2c1ccccc1OCCO`, the composite z-score in assay [1] is 0.773; in [3] it was 0.615; in [4] it was 1.5; in [5] it was 0.747; in assay [6], -0.299; in [7], -0.138. The composite z-score is -0.7 in [8], 0.188 in assay [9] and 0.968 in [10]. This compound also returned a z-score in assay [2] of -1.43.
